# Assay results reported in the supplement of paper PMC12297408.
# Counter-ions that a name gives are not always drawn. Screen size: about 1,300 compounds; about 40 (3%) showed activity. The sample holds actives, similar compounds and a random draw of the others, so the mix is not that of the screen. Unmarked numbers belong to inactive results.
# System: Plasmodium falciparum NF54/iGP1_RE9H ulg8 stage V gametocytes
# Test: gametocyte viability (luciferase signal relative to DMSO control) (% of DMSO control); higher = less gametocytocidal activity, active = 50 or less
# Conditions: exposure time: 72 h
# Summary of the method: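 Gametocyte viability is reported relative to the average of DMSO vehicle wells on the same plate. The assay used day-12 stage V NF54/iGP1_RE9Hulg8 gametocytes at ~2.5% gametocytemia and 3% hematocrit, in 0.5% Albumax II medium, added to 96-well plates of compounds spotted in nanolitre volumes for final 10 µM or 1 µM, one well each. After 72 h at 37 °C, 90 µl was mixed with 10 µl D-luciferin (30 mg/ml), and luminescence was recorded with an IVIS Lumina II.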
SMILES,gametocyte viability (concentration: 1 µM),gametocyte viability (concentration: 10 µM)
CN1CCCN=C1/C=C/c1cccc(O)c1 [Oxantel pamoate],80.4,87.7
C[C@]12CC[C@@H]3c4ccc(O)cc4CC[C@H]3[C@@H]1CCC2=O [Estrone],99.2,96.4
CCOC(=O)C1=C(COCCN)NC(C)=C(C(=O)OC)C1c1ccccc1Cl (configuration not stated) [Amlodipine],82.2,63.1
CC(=O)OCC(=O)[C@@]1(O)CC[C@H]2[C@@H]3CCC4=CC(=O)CC[C@]4(C)[C@@]3(F)[C@@H](O)C[C@@]21C [Fludrocortisone acetate],79.5,75.8
CCN1CCN(C(=O)N[C@@H](C(=O)N[C@@H]2C(=O)N3C(C(=O)O)=C(CSc4nnnn4C)CS[C@H]23)c2ccc(O)cc2)C(=O)C1=O [Cefoperazone dihydrate],79.3,83.8
Cc1c(N(C)C)c(=O)n(-c2ccccc2)n1C [Amidopyrine],99,95.3
CC(C)(Oc1ccc(CCNC(=O)c2ccc(Cl)cc2)cc1)C(=O)O [Bezafibrate],98.6,97
COc1ccc(CN(CCN(C)C)c2ccccn2)cc1 [Pyrilamine maleate],90.9,100
CCCCCCNC(=O)n1cc(F)c(=O)[nH]c1=O [Carmofur],80.2,76.4
N#CC(c1ccc(Cl)cc1)c1c(Cl)cc(-n2ncc(=O)[nH]c2=O)cc1Cl (configuration not stated) [Diclazuril],92.9,91.4
COc1ccc2[nH]cc(CCNC(C)=O)c2c1 [Melatonin],80.2,85.4
CC(C)c1nc(CN(C)C(=O)N[C@H](C(=O)N[C@@H](Cc2ccccc2)C[C@H](O)[C@H](Cc2ccccc2)NC(=O)OCc2cncs2)C(C)C)cs1 [Ritonavir],66.4,36.5 (active)
COc1cccc2c1C(=O)c1c(O)c3c(c(O)c1C2=O)C[C@@](O)(C(C)=O)C[C@@H]3O[C@H]1C[C@H](N)[C@H](O)[C@H](C)O1 [Daunorubicin hydrochloride],69.8,7.37 (active)
CC1=C(CC(=O)O)c2cc(F)ccc2/C1=C\c1ccc([S+](C)[O-])cc1 (stereo not drawn) [Sulindac],88.6,82.7
CCOC(=O)C1=C(C)NC(C)=C(C(=O)OCC)C1c1ccccc1/C=C/C(=O)OC(C)(C)C [Lacidipine],97.1,96.5
COc1cc(-c2ccc(N=Nc3ccc4c(S(=O)(=O)O)cc(S(=O)(=O)O)c(N)c4c3O)c(OC)c2)ccc1N=Nc1ccc2c(S(=O)(=O)O)cc(S(=O)(=O)O)c(N)c2c1O [Chicago sky blue 6B],80.1,82.1
CCOC(=O)[C@H](CCc1ccccc1)N[C@@H](C)C(=O)N1Cc2ccccc2C[C@H]1C(=O)O [Quinapril HCl],98.4,98.4
C=CC1=C(C(=O)O)N2C(=O)[C@@H](NC(=O)/C(=N\O)c3csc(N)n3)[C@H]2SC1 [Cefdinir],80.8,83.8

SMILES,gametocyte viability (concentration: 1 µM),gametocyte viability (concentration: 10 µM)
CCC(=O)[C@@]1(C)[C@H](C)C[C@H]2[C@@H]3CCC4=CC(=O)C=C[C@]4(C)[C@H]3[C@@H](O)C[C@@]21C [Rimexolone],89.4,85.3
CCc1ccc(CCOc2ccc(CC3SC(=O)NC3=O)cc2)nc1 (stereo not drawn) [Pioglitazone],86,88.2
COCCCOc1ccnc(C[S+]([O-])c2nc3ccccc3[nH]2)c1C (configuration not stated) [Rabeprazole Sodium salt],83.8,80.3
CCOC(=O)O[C@]1(C(=O)OCCl)CC[C@H]2[C@@H]3CCC4=CC(=O)C=C[C@]4(C)[C@H]3[C@@H](O)C[C@@]21C [Loteprednol etabonate],88.2,85
CN(C)c1ccc(O)c2c1C[C@H]1C[C@H]3[C@H](N(C)C)C(=O)C(C(N)=O)=C(O)[C@@]3(O)C(=O)C1=C2O [Minocycline hydrochloride],83.1,83.3
CC(C)CN(C[C@@H](O)[C@H](Cc1ccccc1)NC(=O)O[C@H]1CO[C@H]2OCC[C@H]21)S(=O)(=O)c1ccc(N)cc1 [Darunavir],82.6,81.5
CC(C)NCC(O)c1ccc(NS(C)(=O)=O)cc1 (configuration not stated) [Sotalol hydrochloride],83.1,92.1
CN1C(=O)OC(C)(C)C1=O [Trimethadione],82.9,88.6
CN1CCN(CCCN2c3ccccc3Sc3ccc(C(F)(F)F)cc32)CC1 [Trifluoperazine dihydrochloride],82.8,46.8 (active)
Cc1cc(C(=O)NNCc2ccccc2)no1 [Isocarboxazid],98.7,85
CCCNC(C)C(=O)Nc1c(C)csc1C(=O)OC (stereo not drawn) [Articaine hydrochloride],81.9,83
CC(C)NC(=N)NC(=N)Nc1ccc(Cl)cc1 [Proguanil hydrochloride],100,106
Cc1cc(-n2c(=O)[nH]c(=O)n(C)c2=O)ccc1Oc1ccc(SC(F)(F)F)cc1 [Toltrazuril],86.4,84.2
N=C(N)NCc1cccc(I)c1 [Iobenguane sulfate],99.3,100
CN(C)CCc1c[nH]c2ccc(C[C@H]3COC(=O)N3)cc12 [Zolmitriptan],83.8,81.7
Cc1cccc(Nc2ccccc2C(=O)O)c1C [Mefenamic acid],94,94.6
"c1ccc(CNc2ncnc3nc[nH]c23)cc1 [Aminopurine, 6-benzyl]",69.7,43.9 (active)
C[C@H]1O[C@H](O[C@H]2[C@H](O)[C@@H](O)[C@@H](O[C@@H]([C@H](O)[C@@H](O)C=O)[C@H](O)CO)O[C@@H]2CO)[C@H](O)[C@@H](O)[C@@H]1N[C@H]1C=C(CO)[C@@H](O)[C@H](O)[C@H]1O [Acarbose],80.6,83.5
